The values that follow come from PubChem BioAssay (Tox21).

Values joined by “and” are separate entries in the source; they are usually repeats but may differ in a detail not shown here. Identical values can stand only once. Inconclusive results are not listed. Active and inactive are the calls of the source. The call rests on the fitted dose curve; in most records, active means well fitted curve in the direction sought with a large enough effect in the repeat runs; inconclusive means weak or mixed curves; inactive means no such curve, though single readings can be large; an effect the other way counts as inactive or inconclusive.

Test [1] deals with Cytochrome P450 2C9 (Homo sapiens) (UniProt P11712). Put plainly: Cytochrome P450 Family 2 Subfamily C Member 9 (CYP2C9) small molecule antagonists: luciferase reporter qHTS assay (AID 1671198). Further: potency means the concentration at half of the fitted maximal effect. The settings on record: P450-Glo CYP2C9 enzyme assay, luciferin luminescence; series mostly up to 115 µM. The essentials:
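Enzyme-substrate mix preincubated with compound 10 min at room temperature; reaction started with NADPH regeneration solution, 1 h 37C. Luminescent luciferin product read after 20 min detection reagent.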

The target in test [2] is Cytochrome P450 1A2 (Homo sapiens) (UniProt P05177). The experiment in a line: Cytochrome P450 Family 1 Subfamily A Member 2 (CYP1A2) small molecule antagonists: luciferase reporter qHTS assay (AID 1671199). Further: potency means the concentration at half of the fitted maximal effect. To be noted: P450-Glo CYP1A2 enzyme, luciferin luminescence, 1 h; series mostly up to 115 µM. In outline: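 Read-out is luminescence from luciferin detection reagent (20 min) proportional to CYP1A2 activity; compounds in DMSO preincubated 10 min with enzyme and proluciferin substrate, then NADPH regeneration solution, 1 h, room temperature.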
(In a reporter assay the amount or activity of a reporter protein is the signal.)

In test [3] the target is Voltage-gated inwardly rectifying potassium channel KCNH2 (Homo sapiens) (UniProt Q12809). Put plainly: Human Ether-a-go-go-Related Gene (hERG) channel small molecule antagonists: fluorescence cell-based qHTS assay (AID 1671200). Further: potency means the concentration at half of the fitted maximal effect. To be noted: hERG-U2OS cells, FluxOR thallium flux fluorescence; series mostly up to 76.8 µM. The essentials:
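In this thallium-flux screen, overnight-cultured U2OS cells bearing the channel are dye-loaded in darkness for an hour, rested 10 min at room temperature, and then monitored kinetically at 480/540 nm for two minutes post-stimulus.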
In general terms: Block of hERG is tested as a sign of cardiac risk.

Test [4] has as its target Cytochrome P450 3A4 (Homo sapiens) (UniProt P08684). The experiment in a line: Cytochrome P450 Family 3 Subfamily A Member 4 (CYP3A4) small molecule antagonists: luciferase reporter qHTS assay (AID 1671201). The settings on record: P450-Glo CYP3A4 enzyme, luciferin luminescence, 1 h; series mostly up to 115 µM. In outline: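 CYP3A4 activity was followed with a P450-Glo proluciferin substrate. Test compounds in DMSO were preincubated 10 min; NADPH regeneration then ran 1 h, and light output was read 20 min after detection reagent.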
Further: nearly all actives have a fitted effect of over 50% in size.

Chain of Cytochrome P450 3A4 (Homo sapiens) (P08684 whole entry, looked up): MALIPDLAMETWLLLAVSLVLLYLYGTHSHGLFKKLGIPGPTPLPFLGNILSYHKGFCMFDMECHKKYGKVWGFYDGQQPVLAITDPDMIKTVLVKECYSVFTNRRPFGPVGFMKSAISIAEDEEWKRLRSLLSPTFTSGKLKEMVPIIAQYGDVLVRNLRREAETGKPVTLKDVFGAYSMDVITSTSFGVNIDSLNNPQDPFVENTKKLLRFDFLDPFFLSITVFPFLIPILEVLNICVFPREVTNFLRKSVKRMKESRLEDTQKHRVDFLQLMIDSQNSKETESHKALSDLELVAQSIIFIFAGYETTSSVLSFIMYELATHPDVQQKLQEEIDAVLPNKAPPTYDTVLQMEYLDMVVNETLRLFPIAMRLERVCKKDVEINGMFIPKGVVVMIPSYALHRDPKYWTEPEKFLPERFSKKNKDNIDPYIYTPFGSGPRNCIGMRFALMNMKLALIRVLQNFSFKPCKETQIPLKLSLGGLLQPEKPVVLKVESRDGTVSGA
Chain of Voltage-gated inwardly rectifying potassium channel KCNH2 (Homo sapiens) (Q12809 whole entry, looked up): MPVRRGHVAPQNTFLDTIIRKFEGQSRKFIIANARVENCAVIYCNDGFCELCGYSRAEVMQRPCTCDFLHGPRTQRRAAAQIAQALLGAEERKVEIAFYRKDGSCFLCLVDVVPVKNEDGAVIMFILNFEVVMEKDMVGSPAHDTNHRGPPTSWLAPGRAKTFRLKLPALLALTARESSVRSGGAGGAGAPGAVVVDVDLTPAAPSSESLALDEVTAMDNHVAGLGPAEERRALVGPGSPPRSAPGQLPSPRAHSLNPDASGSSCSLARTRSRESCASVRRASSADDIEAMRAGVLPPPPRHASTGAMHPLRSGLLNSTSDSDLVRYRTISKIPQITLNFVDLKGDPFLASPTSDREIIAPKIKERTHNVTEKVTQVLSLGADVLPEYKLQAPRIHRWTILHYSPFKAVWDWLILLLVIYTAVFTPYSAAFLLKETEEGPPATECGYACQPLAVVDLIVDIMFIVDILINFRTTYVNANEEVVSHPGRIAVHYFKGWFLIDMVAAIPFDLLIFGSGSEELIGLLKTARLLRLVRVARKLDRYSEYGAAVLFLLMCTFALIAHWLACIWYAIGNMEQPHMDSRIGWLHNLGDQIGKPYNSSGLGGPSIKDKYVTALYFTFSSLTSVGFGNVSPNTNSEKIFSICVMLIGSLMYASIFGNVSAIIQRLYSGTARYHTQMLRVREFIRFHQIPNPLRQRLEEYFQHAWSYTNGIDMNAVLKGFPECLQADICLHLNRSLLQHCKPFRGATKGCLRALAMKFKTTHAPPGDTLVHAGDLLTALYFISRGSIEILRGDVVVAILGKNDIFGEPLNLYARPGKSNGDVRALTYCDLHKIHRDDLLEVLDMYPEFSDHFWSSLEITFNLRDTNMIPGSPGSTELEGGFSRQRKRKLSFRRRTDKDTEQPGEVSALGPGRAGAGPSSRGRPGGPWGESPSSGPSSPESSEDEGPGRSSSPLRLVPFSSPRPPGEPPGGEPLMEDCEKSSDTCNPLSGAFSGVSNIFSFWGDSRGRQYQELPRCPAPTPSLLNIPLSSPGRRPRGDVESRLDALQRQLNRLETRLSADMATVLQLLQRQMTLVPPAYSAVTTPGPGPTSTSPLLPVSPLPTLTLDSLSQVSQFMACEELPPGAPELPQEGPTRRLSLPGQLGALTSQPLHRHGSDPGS
Chain of Cytochrome P450 2C9 (Homo sapiens) (P11712 whole entry, looked up): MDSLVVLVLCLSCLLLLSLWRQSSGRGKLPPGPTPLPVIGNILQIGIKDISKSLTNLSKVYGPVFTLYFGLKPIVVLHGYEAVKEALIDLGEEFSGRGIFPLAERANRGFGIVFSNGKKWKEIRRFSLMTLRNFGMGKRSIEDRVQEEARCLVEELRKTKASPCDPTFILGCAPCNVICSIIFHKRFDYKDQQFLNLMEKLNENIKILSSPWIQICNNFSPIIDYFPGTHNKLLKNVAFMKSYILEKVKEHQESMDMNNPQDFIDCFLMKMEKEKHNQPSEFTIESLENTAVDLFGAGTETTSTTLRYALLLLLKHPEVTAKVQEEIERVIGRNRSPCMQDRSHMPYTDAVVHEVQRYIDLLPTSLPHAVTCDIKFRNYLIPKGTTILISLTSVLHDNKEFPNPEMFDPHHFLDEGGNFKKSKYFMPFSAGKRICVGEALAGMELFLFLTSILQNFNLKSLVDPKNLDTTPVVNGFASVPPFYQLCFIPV
Chain of Cytochrome P450 1A2 (Homo sapiens) (P05177 whole entry, looked up): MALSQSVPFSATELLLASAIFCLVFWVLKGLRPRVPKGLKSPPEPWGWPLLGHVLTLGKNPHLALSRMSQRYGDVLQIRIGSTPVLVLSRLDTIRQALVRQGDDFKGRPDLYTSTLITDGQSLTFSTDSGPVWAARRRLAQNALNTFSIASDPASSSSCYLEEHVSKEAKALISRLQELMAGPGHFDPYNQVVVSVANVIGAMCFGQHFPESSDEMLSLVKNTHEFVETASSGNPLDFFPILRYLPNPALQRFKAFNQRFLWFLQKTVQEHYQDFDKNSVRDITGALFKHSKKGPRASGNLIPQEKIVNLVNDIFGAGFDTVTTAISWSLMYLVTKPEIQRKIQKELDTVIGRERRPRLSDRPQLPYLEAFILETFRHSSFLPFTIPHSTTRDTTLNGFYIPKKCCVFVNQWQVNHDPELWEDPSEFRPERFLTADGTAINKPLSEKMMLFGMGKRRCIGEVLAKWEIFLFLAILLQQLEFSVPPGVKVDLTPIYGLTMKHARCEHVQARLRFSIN

Turning to `CN(C)C(=S)SC(=S)N(C)C`, the Potency is 36.5 µM (active) and 25.2 µM (active) and 34.7 µM (active) in test [1]; 32.5 µM (active) and 39.9 µM (active) and 25.7 µM (active) in test [2]. Further, the Potency result in test [3] and in test [4] was “inactive” each time.
As to `CCc1nc(N)nc(N)c1-c1ccc(Cl)cc1`, the Potency result in test [1], in test [2] and in test [3] was “inactive” throughout.
For the compound `CCCCCCCCCCCC[N+](C)(C)Cc1ccccc1`, the Potency in test [1] was 77.2 µM (active); in test [2], 34.9 µM (active) and 38.7 µM (active) and 36.3 µM (active); in test [3], 1.08 µM (active) and 1.5 µM (active) and 1.07 µM (active). Further, the Potency entry in test [4] is “inactive”.
As for `COc1ccc(CN(CCN(C)C)c2ccccn2)cc1`, the Potency entry in test [1], in test [2] and in test [4] was “inactive” in each case. The Potency in test [3] is 21.7 µM (active) and 20.1 µM (active).
As to `CC(=O)CCC(=O)O`, the Potency result in test [1], in test [2] and in test [3] was “inactive” throughout.
On to `Nc1c(N=Nc2ccc(-c3ccc(N=Nc4cc(S(=O)(=O)O)c5ccccc5c4N)cc3)cc2)cc(S(=O)(=O)O)c2ccccc12`, for which the Potency is 31.7 µM (active) in test [1] and 63.3 µM (active) in test [2].
As to `Nc1ccc([N+](=O)[O-])cc1O`, the Potency was 43.5 µM (active) in test [1] and 42.3 µM (active) in test [2]. Besides, the Potency entry in test [3] is “inactive”.
In the case of `CC(C)C(=O)Nc1ccc([N+](=O)[O-])c(C(F)(F)F)c1`, the Potency in test [1] was 32.6 µM (active) and 31.7 µM (active) and 15.5 µM (active); in test [2] it was 1.63 µM (active) and 5.03 µM (active) and 2.57 µM (active). Moreover, the Potency result in test [3] was “inactive”.
With `CCOC(N)=O`, the Potency result in test [1], in test [2], in test [3] and in test [4] was “inactive” throughout.
Regarding `C[C@](N)(Cc1ccc(O)c(O)c1)C(=O)O`, the Potency entry in test [1], in test [2], in test [3] and in test [4] was “inactive” each time.
